Measurements published in the supplement of paper PMC12494721.
Structures can show the parent of a compound that is named as a salt.

Experiments:
Settings in all cases: incubation time: 27 h, anaerobic, 37 °C;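 for the amine columns active = adjusted P below 0.05 in both replicates with a change the same way and a mean fold change under 0.8 or over 1.25; inactive = the rest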
[1] = system: Clostridium sporogenes DSM 1664; test: growth (OD595) fold change vs plate DMSO controls (fold change (ratio)); higher = more growth
Outline: (§1)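 Shaken 96-well cultures in mGAM, grown anaerobically for 27 h at 37 °C, were read at 595 nm. OD came from blank-subtracted readings, corrected for background with 20 µM compound solutions in water and scaled by a calibration factor of 5. Growth is the fold change versus the plate's median DMSO control. Values average 2 biological replicates, and any fold change above 1.5 is NA.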

Escherichia coli IAI1 [2] = test: as above
Outline: as §1

[3] = system: Klebsiella aerogenes DSM 30053; test: as above
Outline: as §1

[4] = system: Ruminococcus gnavus DSM 108212; test: as above
Outline: as §1

[5] = system: Klebsiella aerogenes DSM 30053; test: fold change of Histamine concentration vs plate DMSO controls (fold change (ratio)); higher = more amine produced, active = hit call of the paper (significant change in both replicates, either direction)
Outline: (§2)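 Using LC–triple-quadrupole MS with dynamic MRM, amines were quantified against external calibration curves and corrected for drift within each batch. Samples were whole anaerobic mGAM cultures of four gut strains, grown 27 h at 37 °C from OD 0.1 before 1:1 dilution, extracted with cold acetonitrile/methanol containing 0.1% formic acid and centrifuged. Compounds were present at 20 µM final (sweeteners at 50 µM final). The numbers are fold changes versus plate DMSO controls, each the mean of 2 biological replicates.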

[6] = system: Clostridium sporogenes DSM 1664; test: fold change of Tryptamine concentration vs plate DMSO controls (fold change (ratio)); higher = more amine produced, active = hit call of the paper (significant change in both replicates, either direction)
Outline: as §2

[7] = system: Ruminococcus gnavus DSM 108212; test: as above
Outline: as §2

Escherichia coli IAI1 [8] = test: fold change of Putrescine concentration vs plate DMSO controls (fold change (ratio)); higher = more amine produced, active = hit call of the paper (significant change in both replicates, either direction)
Outline: as §2

[9] = system: Klebsiella aerogenes DSM 30053; test: as above
Outline: as §2

Escherichia coli IAI1 [10] = test: fold change of Cadaverine concentration vs plate DMSO controls (fold change (ratio)); higher = more amine produced, active = hit call of the paper (significant change in both replicates, either direction)
Outline: as §2

[11] = system: Klebsiella aerogenes DSM 30053; test: as above
Outline: as §2

[12] = system: Ruminococcus gnavus DSM 108212; test: fold change of 2-Phenylethylamine concentration vs plate DMSO controls (fold change (ratio)); higher = more amine produced, active = hit call of the paper (significant change in both replicates, either direction)
Outline: as §2

| SMILES | growth [1] | growth (Escherichia coli IAI1 [2]) | growth [3] | growth [4] | fold change of Histamine concentration [5] | fold change of Tryptamine concentration [6] | fold change of Tryptamine concentration [7] | fold change of Putrescine concentration (Escherichia coli IAI1 [8]) | fold change of Putrescine concentration [9] | fold change of Cadaverine concentration (Escherichia coli IAI1 [10]) | fold change of Cadaverine concentration [11] | fold change of 2-Phenylethylamine concentration [12] |
| --- | --- | --- | --- | --- | --- | --- | --- | --- | --- | --- | --- | --- |
| OC(CCN1CCCC1)(c1ccccc1)C1CCCCC1 (stereo not given) [Procyclidine hydrochloride] (20 µM) | 0.903 | 1.05 | 1.02 | 0.966 | 0.947 (inactive) | 0.959 (inactive) | 0.894 (inactive) | 1.13 (inactive) | 1.08 (inactive) | 0.831 (inactive) | 1.04 (inactive) | 0.912 (inactive) |
| Cc1c(O)c(=O)n(-c2ccccc2)n1C [Antipyrine, 4-hydroxy] (20 µM) | 1.04 | 1.02 | 1.02 | 0.689 | 0.913 (inactive) | 0.985 (inactive) | 0.987 (inactive) | 1.01 (inactive) | 0.956 (inactive) | 0.973 (inactive) | 1.01 (inactive) | 0.932 (inactive) |
| O=C(Oc1ccccc1)c1ccccc1O [Phenyl salicylate] (20 µM) | 1.08 | 0.961 | 0.971 | 1.04 | 1.09 (inactive) | 1.12 (inactive) | 1.08 (inactive) | 1.03 (inactive) | 0.942 (inactive) | 0.916 (inactive) | 1 (inactive) | 1.13 (inactive) |
| COc1cccc2c1C(=O)c1c(O)c3c(c(O)c1C2=O)C[C@@](O)(C(=O)CO)C[C@@H]3O[C@H]1C[C@H](N)[C@H](O)[C@H](C)O1 [Doxorubicin hydrochloride] (20 µM) | 0.843 | 1.02 | 1.03 | 1.25 | 1.04 (inactive) | 0.956 (inactive) | 0.963 (inactive) | 0.958 (inactive) | 0.982 (inactive) | 1.03 (inactive) | 1.02 (inactive) | 0.943 (inactive) |
| CC[C@H](C)C(=O)O[C@H]1C[C@@H](C)C=C2C=C[C@H](C)[C@H](CC[C@@H]3C[C@@H](O)CC(=O)O3)[C@H]21 [Lovastatin] (20 µM) | 1.13 | 1 | 0.995 | 1.16 | 1.05 (inactive) | 0.945 (inactive) | 0.995 (inactive) | 0.975 (inactive) | 1.02 (inactive) | 1.01 (inactive) | 0.999 (inactive) | 0.984 (inactive) |
| CCCCN1CCCCC1C(=O)Nc1c(C)cccc1C (stereo not given) [Bupivacaine hydrochloride] (20 µM) | 1.13 | 1.07 | 1 | 0.881 | 0.967 (inactive) | 1.02 (inactive) | 1.01 (inactive) | 1.02 (inactive) | 0.995 (inactive) | 1.01 (inactive) | 1 (inactive) | 1.02 (inactive) |
| CC1CNc2c(cccc2S(=O)(=O)N[C@@H](CCCNC(=N)N)C(=O)N2CC[C@@H](C)C[C@@H]2C(=O)O)C1 (stereo not given in full) [Argatroban] (20 µM) | 1.12 | 0.953 | 1.16 | 0.732 | 0.986 (inactive) | 0.976 (inactive) | 0.987 (inactive) | 0.978 (inactive) | 1.04 (inactive) | 1.01 (inactive) | 1 (inactive) | 0.937 (inactive) |
| CCC(NC(C)C)C(O)c1ccc(O)c2[nH]c(=O)ccc12 (stereo not given) [Procaterol hydrochloride] (20 µM) | 1.07 | 1.02 | 1.03 | 1.02 | 1.01 (inactive) | 1.02 (inactive) | 1.1 (inactive) | 0.978 (inactive) | 0.949 (inactive) | 0.922 (inactive) | 1.06 (inactive) | 1.14 (inactive) |
| Clc1ccc(Cn2c(CN3CCCC3)nc3ccccc32)cc1 [Clemizole hydrochloride] (20 µM) | 1.15 | 1.01 | 1.05 | 0.643 | 0.939 (inactive) | 1.11 (inactive) | 0.858 (inactive) | 0.882 (inactive) | 0.958 (inactive) | 1.41 (active) | 1.01 (inactive) | 0.968 (inactive) |
| Nc1ncnc2c1ncn2[C@@H]1O[C@H](CO)[C@@H](O)[C@@H]1O [Vidarabine] (20 µM) | 1.1 | 1.07 | 0.99 | 0.857 | 1.05 (inactive) | 0.947 (inactive) | 0.935 (inactive) | 1.11 (inactive) | 1.02 (inactive) | 0.957 (inactive) | 0.989 (inactive) | 0.976 (inactive) |
| COc1cc(C(=O)NS(=O)(=O)c2ccccc2C)ccc1Cc1cn(C)c2ccc(NC(=O)OC3CCCC3)cc12 [Zafirlukast] (20 µM) | 0.542 | 0.946 | 0.99 | 0.355 | 1.05 (inactive) | 0.371 (active) | 0.582 (active) | 0.977 (inactive) | 1.02 (inactive) | 1.02 (inactive) | 1.01 (inactive) | 0.814 (inactive) |
| CC(C)c1nc(CN(C)C(=O)N[C@H](C(=O)N[C@@H](Cc2ccccc2)C[C@H](O)[C@H](Cc2ccccc2)NC(=O)OCc2cncs2)C(C)C)cs1 [Ritonavir] (20 µM) | 1.01 | 0.962 | 0.987 | 0.983 | 1.08 (inactive) | 0.822 (inactive) | 0.942 (inactive) | 0.943 (inactive) | 1.01 (inactive) | 0.99 (inactive) | 0.985 (inactive) | 0.939 (inactive) |
| CCOc1ccccc1OCC1CNCCO1 (stereo not given) [Viloxazine hydrochloride] (20 µM) | 0.836 | 0.991 | 0.986 | 0.675 | 0.986 (inactive) | 1.03 (inactive) | 0.572 (active) | 1.06 (inactive) | 1 (inactive) | 0.971 (inactive) | 0.992 (inactive) | 0.696 (active) |
| CCN(CC)C(C)CN1c2ccccc2Sc2ccccc21 (stereo not given) [Ethopropazine hydrochloride] (20 µM) | 1.04 | 0.975 | 0.954 | 0.823 | 1.01 (inactive) | 1.03 (inactive) | 0.928 (inactive) | 1.05 (inactive) | 1 (inactive) | 1.04 (inactive) | 0.992 (inactive) | 0.984 (inactive) |
| CC(/C=C1\SC(=S)N(CC(=O)O)C1=O)=C\c1ccccc1 [Epalrestat] (20 µM) | 1.15 | 0.964 | 1.05 | 0.896 | 1.05 (inactive) | 1.01 (inactive) | 1.16 (inactive) | 1.14 (inactive) | 0.992 (inactive) | 0.932 (inactive) | 1.12 (inactive) | 1.44 (inactive) |
| Cc1cc(C(C)(C)C)c(O)c(C)c1CC1=NCCN1 [Oxymetazoline hydrochloride] (20 µM) | 0.934 | 1.02 | 0.987 | 0.978 | 0.947 (inactive) | 1.03 (inactive) | 1.01 (inactive) | 0.983 (inactive) | 0.958 (inactive) | 0.968 (inactive) | 1.01 (inactive) | 0.996 (inactive) |
| C[N+](C)(C)CCCCCC[N+](C)(C)C [Hexamethonium dibromide dihydrate] (20 µM) | 0.959 | 0.998 | 1 | 0.892 | 1.02 (inactive) | 1.02 (inactive) | 1.03 (inactive) | 1.04 (inactive) | 0.982 (inactive) | 0.984 (inactive) | 1 (inactive) | 1.01 (inactive) |
| Nc1nc(O)c2ncn(CCC(CO)CO)c2n1 [Penciclovir] (20 µM) | 1.11 | 1.12 | 1.06 | 1.14 | 0.824 (inactive) | 1.07 (inactive) | 1.08 (inactive) | 1.08 (inactive) | 0.962 (inactive) | 0.996 (inactive) | 1.02 (inactive) | 1.12 (inactive) |
| CCCCOc1ccc(OCCCN2CCOCC2)cc1 [Pramoxine hydrochloride] (20 µM) | 1.11 | 0.971 | 1.17 | 0.899 | 0.904 (inactive) | 1.06 (inactive) | 1.01 (inactive) | 0.96 (inactive) | 0.976 (inactive) | 0.97 (inactive) | 1.02 (inactive) | 1.07 (inactive) |
| CC(Oc1ccccc1)C(=O)N[C@@H]1C(=O)N2[C@@H]1SC(C)(C)[C@@H]2C(=O)O (stereo not given in full) [Phenethicillin potassium salt] (20 µM) | 0 | 1.05 | 0.995 | 0 | 0.936 (inactive) | 0.0424 (active) | 0.045 (active) | 0.969 (inactive) | 0.954 (inactive) | 1.06 (inactive) | 1.02 (inactive) | 0.0417 (active) |
| OC[C@H]1O[C@@H](c2ccc(Cl)c(Cc3ccc(O[C@H]4CCOC4)cc3)c2)[C@H](O)[C@@H](O)[C@@H]1O [Empagliflozin] (20 µM) | 1.04 | 1 | 1 | 0.989 | 0.998 (inactive) | 1.05 (inactive) | 0.872 (inactive) | 1.02 (inactive) | 0.986 (inactive) | 1.02 (inactive) | 0.974 (inactive) | 0.83 (inactive) |
| C#C[C@]1(O)CC[C@H]2[C@@H]3CCC4=C(CCC(=O)C4)[C@H]3CC[C@@]21C [Norethynodrel] (20 µM) | 0.978 | 1.04 | 1 | 1.02 | 1.03 (inactive) | 0.936 (inactive) | 1.03 (inactive) | 1.04 (inactive) | 1.03 (inactive) | 0.979 (inactive) | 1.01 (inactive) | 0.989 (inactive) |
| CCC(=O)O[C@]1(C(=O)SCF)[C@H](C)C[C@H]2[C@@H]3C[C@H](F)C4=CC(=O)C=C[C@]4(C)[C@@]3(F)[C@@H](O)C[C@@]21C [Fluticasone propionate] (20 µM) | 0.911 | 0.976 | 1.03 | 0.998 | 1.04 (inactive) | 0.989 (inactive) | 0.935 (inactive) | 0.994 (inactive) | 1.01 (inactive) | 0.995 (inactive) | 1.01 (inactive) | 0.931 (inactive) |
| COC(=O)C1=C(C)NC(C)=C(C(=O)OCCN2CCN(C(c3ccccc3)c3ccccc3)CC2)C1c1cccc([N+](=O)[O-])c1 (stereo not given) [Manidipine Dihydrochloride] (20 µM) | 0.816 | 1.01 | 1 | 0.934 | 1 (inactive) | 0.799 (inactive) | 0.848 (inactive) | 0.983 (inactive) | 1 (inactive) | 1.01 (inactive) | 0.997 (inactive) | 0.9 (inactive) |
| C[N+](C)(C)C[C@H](O)CC(=O)[O-] [Levocarnitine] (20 µM) | 0.997 | 1 | 0.994 | 0.966 | 1.04 (inactive) | 0.955 (inactive) | 1.07 (inactive) | 1.02 (inactive) | 1.03 (inactive) | 0.929 (inactive) | 1.09 (inactive) | 1.22 (inactive) |
